B2AR arrestin = qHTS assay of beta-arrestin-biased ligands of beta2-adrenergic receptor; Potency, µM (titrated, usually from 46.1 µM), usual class: activators; beta-arrestin recruitment to beta2AR, cell-based reporter; hit rate 0.02% among 330,000; Beta-2 adrenergic receptor (Homo sapiens), P07550; active = well fitted activation curve with a large enough effect; inconclusive = small, poorly fitted or top-dose-only effect; note: nearly all actives have a fitted effect of over 65% in size
Target sequence (P07550 whole entry, looked up): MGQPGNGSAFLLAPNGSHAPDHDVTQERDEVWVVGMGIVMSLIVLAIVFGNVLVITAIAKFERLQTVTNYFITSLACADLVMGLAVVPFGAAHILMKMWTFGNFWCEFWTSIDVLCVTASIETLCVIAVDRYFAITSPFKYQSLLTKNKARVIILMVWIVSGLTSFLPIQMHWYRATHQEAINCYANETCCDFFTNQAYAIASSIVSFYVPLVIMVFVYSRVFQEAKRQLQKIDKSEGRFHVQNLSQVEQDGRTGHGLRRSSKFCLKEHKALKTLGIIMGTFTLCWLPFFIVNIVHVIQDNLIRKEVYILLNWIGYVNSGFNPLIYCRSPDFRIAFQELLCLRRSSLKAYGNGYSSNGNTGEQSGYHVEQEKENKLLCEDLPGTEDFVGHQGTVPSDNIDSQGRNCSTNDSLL
TSHR antag = Antagonists of the Thyroid Stimulating Hormone Receptor: HTS campaign; Thyrotropin receptor (Homo sapiens), P16473; hit rate 0.2% among 330,000; TSHR-expressing cells, TSH-stimulated cAMP HTRF, 2 h; active compounds read low; activity change, negative = inhibition, % at 11.5 µM;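 active = activity change below a set negative limit, meaning inhibition stronger than a set level, cut at about -70% in these data; inconclusive = activity change between two set negative limits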
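Inhibition of cAMP made by TSHR-expressing cells under TSH stimulation (4nM final, EC80; 2 h, 37 deg C) is quantified with a one-step lysis HTRF kit, anti-cAMP cryptate versus cAMP-d2.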
DRD3 agonist = qHTS of D3 Dopamine Receptor Agonist: qHTS | D(3) dopamine receptor (Homo sapiens), P35462 | D3R DiscoveRx beta-arrestin cells, luminescence, 90 min | max activation, % | hit rate 0.58% among 410,000; in the data active = max activation above about 30%
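Cells at 1500/well, incubated overnight, then treated with pinned compounds (dopamine as control) for 90 min at 37 degrees C. DiscoveRx reagent added for 30 - 60 minutes at room temperature; luminescence read.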
DRD3 antagonist = qHTS of D3 Dopamine Receptor Antagonist: qHTS | max response, negative = inhibition, % | AID 652054, 2013 | D3R cells, DiscoveRx beta-arrestin luminescence, antagonist mode; active compounds read low | D(3) dopamine receptor (Homo sapiens), P35462 | hit rate 2.5% among 360,000; in the data active = max response below about -50%; inconclusive = no clear call, values can overlap the other calls
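Cells plated overnight at 1500 cells/well, then exposed to library compounds with dopamine controls for 90 minutes at 37 degrees C. DiscoveRx reagent added for 30–60 minutes at room temperature; luminescence read, quantitative HTS format.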
Large screens that a line does not name were inactive; ! = not confirmed by another sample. Sampled rows, rich in hits. Any-hit rate of the full collection: about 2.9%.

CCOc1ccc(CNc2ccc(N3CCN(Cc4ccccc4)CC3)cc2)cc1	DRD3 antagonist -62
Cc1ccc(Cn2c(C)c3cnn(CC(=O)N4CCN(c5cc(C)ccc5C)CC4)c(=O)c3c2C)cc1	none (no result: B2AR arrestin, TSHR antag, DRD3 antagonist)
C=C(C)Cn1c2ccc(NC(=S)NCc3ccccc3F)cc2c(=O)n1C	DRD3 antagonist -52 (no result: B2AR arrestin, TSHR antag)
O=C1N/C(=N/NC(=O)c2cccc3ccccc23)S/C1=C\c1ccccc1OCc1ccccc1	DRD3 antagonist -59
COc1ccc(CNC(=O)c2nn(-c3ccccc3C)nc2CO)cc1	none (no result: B2AR arrestin, TSHR antag, DRD3 antagonist)
CCN1CCN(Cc2ccccc2NC(=O)Nc2ccc(C)cc2)CC1	none
CC(=O)Nc1ccc(OCC(O)CN2CCN(c3ccc(Cl)cc3)CC2)cc1 (stereo not given)	DRD3 antagonist -72
O=C(c1cccc(Cl)c1)n1nc(-c2cccnc2)nc1NCc1ccccc1	none (no result: B2AR arrestin, TSHR antag, DRD3 antagonist)
CN(C)C/C=C(/c1ccc(Br)cc1)c1cccnc1	DRD3 antagonist -105 (no result: B2AR arrestin)
COc1ccc(NC2=Nc3ccccc3N[C@@]23C[C@H]2CCCC(=O)N4CC[C@@H](C3)[C@@H]24)cc1	DRD3 antagonist -68 (no result: B2AR arrestin, TSHR antag)
O=C(COC(=O)c1ccccc1C(=O)c1ccc(Cl)c([N+](=O)[O-])c1)NC1CC1	DRD3 antagonist -66
Cc1ccc(C)c(N2CCN(C(=O)c3c(C)oc4nc(C)nc(N5CCOCC5)c34)CC2)c1	none (no result: B2AR arrestin, TSHR antag, DRD3 antagonist)
O=C(CN1CCN(CCOCCO)CC1)N1c2ccccc2Sc2ccc(Cl)cc21	none
COc1ccc(C(NC(=O)C2CCN(CCCc3ccccc3)CC2)c2ccccn2)cc1 (stereo not given)	none (no result: B2AR arrestin, TSHR antag)
CC(=O)N1CCN(C(=O)c2cc3ccccc3o2)CC1	none
O=C1CCC[C@@H]2C[C@@]3(C[C@@H]4CCN1[C@H]24)Nc1cc(Cl)ccc1NC3=NCc1ccccc1	none (no result: B2AR arrestin, TSHR antag)
Cc1ccc(NC(=O)COC(=O)c2ccc(NC(=O)CC#N)cc2)cc1S(=O)(=O)N1CCOCC1	DRD3 antagonist -52.5
Cc1ccc(C)c(NC(=O)C2(C)CCCN2C(=O)C(C)C)c1 (stereo not given)	none (no result: B2AR arrestin, TSHR antag)
COc1cccc(N2CC(NC(=O)c3cccs3)CC2=O)c1 (stereo not given)	none (no result: B2AR arrestin, TSHR antag, DRD3 antagonist)
CCCCCc1cc(=O)oc2c(C(CCN3CCN(c4ccccc4)CC3)c3ccc4c(c3)OCO4)c(OC)cc(OC)c12 (stereo not given)	DRD3 antagonist -69
Cc1cccn2c(=O)c3cc(C(=O)NCCc4ccccc4)c(=N)n(Cc4ccco4)c3nc12	DRD3 antagonist -100
CCCCCCCCCCCCCCCCCCOCC(COP(=O)([O-])OCC[N+](C)(C)C)OC (stereo not given)	none (no result: B2AR arrestin, TSHR antag, DRD3 antagonist)
Cc1c(Cl)ccc2sc(N3CCN(C(=O)C(C)C)CC3)nc12	none (no result: B2AR arrestin, TSHR antag, DRD3 antagonist)
CCCCC(CC)COC(=O)C(C#N)=C(c1ccccc1)c1ccccc1 (stereo not given)	DRD3 antagonist -74
CCOc1ccc(NCc2cccn2-c2nnc(N3CCC(C(=O)NCCc4ccc(OC)c(OC)c4)CC3)s2)cc1	none (no result: B2AR arrestin, TSHR antag, DRD3 antagonist)
O=C(CSc1n[nH]c(-c2ccncc2)n1)c1ccccc1	none
CC(C)C(=O)N1CCC1(C)C(=O)NS(=O)(=O)c1cccs1 (stereo not given)	DRD3 antagonist -63 (no result: B2AR arrestin, TSHR antag)
CCc1cc2cccc(C)c2nc1SCC(=O)N1CCN(C(=O)c2ccco2)CC1	DRD3 agonist 41
CCOC(=O)c1oc2ccccc2c1NC(=O)COC	DRD3 antagonist -52
COc1cc(CNCc2ccccn2)ccc1OCc1ccc(Cl)cc1Cl	DRD3 antagonist -67
O=C(CSc1n[nH]c(-c2ccncc2)n1)c1cccc([N+](=O)[O-])c1	DRD3 antagonist -69
Cc1cc(N2C(=O)CC(N3CCN(C(c4ccccc4)c4ccccc4)CC3)C2=O)no1 (stereo not given)	DRD3 antagonist -55.1
CC(C)Cn1cc(NC(=O)N2CCN(c3cccc(Cl)c3)CC2)c2ccccc2c1=O	none (no result: B2AR arrestin, TSHR antag, DRD3 antagonist)
OCCNCC(O)Cn1ccc2ccccc21 (stereo not given)	DRD3 antagonist -52
CCOC(=O)C1CCCN(C(=O)C2CCN(Cc3nc(-c4ccc(Cl)cc4)oc3C)CC2)C1 (stereo not given)	none (no result: B2AR arrestin, TSHR antag)
CCOC(=O)c1[nH]c2ccccc2c1NC(=S)Nc1ccccc1	none
NS(=O)(=O)c1ccc(Oc2ccc(S(N)(=O)=O)cc2)cc1	none
Clc1ccc(NCc2cccnc2)cc1	none
COC(=O)C1CCCN1S(=O)(=O)c1ccc([N+](=O)[O-])cc1 (stereo not given)	none
O=C(C[C@H]1C/C=C\CC[C@@H](Cc2ccc(F)cc2)C(=O)OC[C@H]2CCCN2C1=O)N[C@H](CO)Cc1ccccc1	DRD3 agonist 32
O=C(O)c1nn(Cc2ncc(-c3cccc(Cl)c3)o2)c(=O)c2ccccc12	DRD3 agonist 33
CC(C)(C)n1nnnc1C(C1CC1)N1CCN(C/C=C/c2ccccc2)CC1 (stereo not given)	DRD3 antagonist inconclusive (no result: B2AR arrestin, TSHR antag)

High-throughput results: PubChem, National Center for Advancing Translational Sciences (NCATS)
